Bioassay records: PubChem, National Center for Advancing Translational Sciences (NCATS)
Only some compounds are listed: those with a hit (about 6.8% of all), similar ones and a draw of the others.
MCF10A rereplic – inducers of DNA re-replication in MCF 10A breast cells. AID 624296. MCF 10A DNA re-replication, Hoechst nuclear intensity, 48 h. 350,000 compounds, 2.9% hits. Potency, µM (series often up to 46.1 µM), for the others: top-dose activity, positive = re-replication, hits mostly activators; note: % of control where 0% means no effect; nearly all actives have a fitted effect of over 50% in size
PTAP TSG101 blk – blocks PTAP/TSG101 interaction to inhibit HIV-1 budding; Q99816; Fluorescence polarization, FITC-PTAP peptide / Tsg101 binding; Potency, µM (titrated, usually from 115 µM), for the others: top-dose activity change, negative = inhibition, usual class: inhibitors; 340,000 tested, under 10 active; AID 493005; active = well fitted inhibition curve with a large enough effect in the main read-out, with a control signal flat, not every such curve was filed as active; inconclusive = small, poorly fitted or top-dose-only effect, or effect the other way, or a change in a side signal; inactive = no such curve, though single readings can be large or run the other way; note: % of control where 0% means no effect
Target sequence (Q99816 whole entry, looked up): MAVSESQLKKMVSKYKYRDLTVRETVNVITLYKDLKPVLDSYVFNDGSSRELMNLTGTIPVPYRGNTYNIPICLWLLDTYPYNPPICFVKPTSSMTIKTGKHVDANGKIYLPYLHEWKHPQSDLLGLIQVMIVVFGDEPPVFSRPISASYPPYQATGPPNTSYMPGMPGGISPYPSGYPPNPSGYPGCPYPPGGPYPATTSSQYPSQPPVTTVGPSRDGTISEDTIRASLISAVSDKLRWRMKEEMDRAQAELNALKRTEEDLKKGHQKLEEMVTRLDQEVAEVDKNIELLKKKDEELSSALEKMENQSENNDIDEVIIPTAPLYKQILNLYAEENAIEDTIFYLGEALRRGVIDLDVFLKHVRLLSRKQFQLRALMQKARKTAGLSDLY
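Fluorescence anisotropy tracks displacement of a FITC-tagged PTAP peptide (50 nM) from the Tsg101 binding domain (10 uM), following a 20 min room-temperature incubation at pH 7.5.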
PINK1 modulator – PINK1 expression modulation; PINK1 immunofluorescence, high-content cytometry, 24 h; Potency, µM (titrated, usually from 76.6 µM), inactives show top-dose activation (PINK1 increase), actives largely listed as activators; 410,000 compounds, 0.2% hits; active = well fitted activation curve with a large enough effect; inconclusive = small, poorly fitted or top-dose-only effect; cell line not stated here; note: % of control where 0% means no effect; nearly all actives have a fitted effect of over 65% in size
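Compound titrations (5 concentrations, 24 h) on a stable cell line; DMSO and CCCP controls. Endpoint: fixed-cell PINK1 immunofluorescence with mitochondrial, cell and nuclear markers, scanned by microplate cytometer.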
SW480 rereplic – induces DNA re-replication in SW480 colon adenocarcinoma cells. SW480 DNA re-replication, Hoechst DNA content imaging, 48 h. Potency, µM (doses to about 46.1 µM), for inactives: top-dose re-replication activation, most hits filed as activators. 340,000 compounds, 1.8% hits; note: % of control where 0% means no effect; nearly all actives have a fitted effect of over 55% in size
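250 cells/well; 23 nL cpd via pin tool; 48 hr, 37 C, 5% CO2; Hoechst 40 min; imager read of total nuclear intensity, ex 405/em 500-530 nm.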
KB-V1 cytotox – kills drug-selected multidrug resistant KB-V1 cells. KB-V1 MDR cells viability, CellTiter-Glo, 72 h. Potency, µM (titrated, usually from 46.1 µM), usual class: cytotoxic. 400,000 compounds, 3.4% hits. AID 1347076; note: % is set by controls: 0 for no effect and ±100 for the full control effect; nearly all actives have a fitted effect of over 60% in size
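Luminescent ATP read-out (CellTiter-Glo, 10 min) measures survival of drug-selected KB-V1 MDR cells after 72 h, 37 degrees C compound exposure. Medium: phenol-red-free DMEM, 10% FBS. Values from fitted concentration-response curves.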
KB-3-1 tox – KB-3-1 parental cell cytotoxicity. KB-3-1 viability, CellTiter-Glo ATP luminescence, 72 h. Potency, µM (highest dose often 46.1 µM), most hits filed as cytotoxic. 400,000 compounds, 1.4% hits; note: % is set by controls: 0 for no effect and ±100 for the full control effect; nearly all actives have a fitted effect of over 60% in size
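Here the drug-naive KB-3-1 line serves as comparator for MDR sub-line selectivity; cells received compound titrations, 72 h at 37 °C, then CellTiter-Glo readout.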
Active calls of the source: *; i = inactive; ? = inconclusive; / = no result shown; ! = a repeat was not active; [ ] = remark or other dose. Unless noted, calls come from the whole dose curve; as a rule, active = well fitted curve in the direction sought with a large enough effect; inconclusive = small, poorly fitted or top-dose-only effect, or another doubt; inactive = no such curve, though single readings can be large; an effect the other way counts as inactive or inconclusive. Potency is the fitted concentration of half-maximal effect.

SMILES	MCF10A rereplic	PTAP TSG101 blk	PINK1 modulator	SW480 rereplic	KB-V1 cytotox	KB-3-1 tox
Cc1cc(C)c(OCC(=O)N/N=C/c2ccc3c(c2)OCO3)c(C)c1	2.91µM*	0.9%	3.8%	?	i	?
CCOC(=O)CNC(=O)c1cc2c(=O)n3cccc(C)c3nc2n1C	/	/	0.5%	/	/	/
Clc1ccc(Cn2ncc3c(NCc4ccccc4)ncnc32)cc1	6.51µM*	-1.6%	2.2%	?	6.51µM*	5.17µM*
COc1cc(/C=C/C(C)=O)cc(OC)c1OC	?	-2.2%	0.8%	-7.5%	i	23.1µM*
CCOC(=O)/C=C1\CN(Cc2ccc(OC)cc2)S(=O)(=O)c2ccc(C(F)(F)F)cc21	/	/	/	/	?	i
Cc1cc(/C=C2\SC(=S)NC2=O)c(C)n1-c1ccc(O)cc1	?	4.0%	0.7%	3.6%	i	?
CCOC(=O)CN1C(=O)C(Sc2n[nH]c(-c3ccc(C)cc3)n2)CCc2ccccc21 (stereo not drawn)	0.4%	-1.2%	12.8%[38.3 µM]	0.0%	i	i
Cc1cc(C)cc(NC(=O)CSc2oc(-c3ccco3)nc2S(=O)(=O)c2ccc(Cl)cc2)c1	/	/	3.3%	/	?	i
O=C(COc1ccccc1Br)NCCc1nc2ccccc2[nH]1	-5.2%	-2.5%	5.9%	-3.0%	14.6µM*!	i
O=C(c1cc2cc(F)ccc2[nH]1)N1CCC(Cc2ccccc2)CC1	8.2µM*	0.6%	0.7%	5.1%	i	i
O=C(/C=C/c1ccco1)N1CCN(C/C=C/c2ccccc2)CC1	?	-0.6%	-1.2%	7.5%	14.6µM*	i
COc1ccc(NC(=O)COc2cccc3c2CCN(Cc2cccnc2)C3=O)cc1	-2.2%	/	0.7%	-7.7%	i	i
COc1ccc2cnnc(SCC(=O)Nc3ccc(C(=O)O)cc3)c2c1OC	-1.2%	-3.4%	-0.1%	-2.9%	?	i
CNC(=O)Cn1c(=O)c2cccn2c2ccc(F)cc21	/	/	-0.9%	/	/	/
CCCc1c(C)c2cc(C)ccc2[nH]c1=O	-2.9%	-2.4%	-1.2%	-4.1%	4.11µM*	?
CCCCc1cc(=O)oc2cc(OCc3cc(OC)c(OC)c(OC)c3)c(Cl)cc12	10µM*	-3.6%	5.3%	26.6%	i	i
Cc1ccc(-n2nc(C(=O)Nc3cccc(C#N)c3)c3c4ccccc4n(C)c3c2=O)cc1	/	/	2.4%	/	i	i
COc1ccc(F)c(CN2CCC(N3CCC(C(=O)N4CCOCC4)CC3)CC2)c1	1.4%	-1.2%	-0.6%	-2.9%	i	i
COc1cc(/C=C2\CC/C(=C\c3cc(OC)c(OC)c(OC)c3)C2=O)cc(OC)c1OC	5.8µM*	-1.6%	27.3%	?	i	i
O=C(CC1Sc2ccccc2NC1=O)NNc1cccc(Cl)c1Cl (stereo not drawn)	20.3%	-1.9%	3.9%	?	20.6µM*	i
Oc1c(CN2CCCCC2)cc(Br)c2cccnc12	23.1µM*	-12.0%	3.0%	?	?	13µM*
O=C(Nc1ccc(N2CCCC2)cc1)c1cccc(-c2cc3ccccc3oc2=O)c1	?	0.3%	-0.9%	1.1%	i	i
O=C(Nc1nnc(-c2ccncc2)o1)c1ccc(Br)s1	?	-8.0%	0.3%	?	?	20.6µM*
COc1cc(OC)cc(-c2ncc3ccccn23)c1	?	-3.0%	4.5%	-2.0%[9.22 µM]	?	20.6µM*
CCOc1cc(/C=N/Nc2nc(-c3cccc(S(=O)(=O)N4CCCC4)c3)cs2)ccc1O	?	-4.2%	6.4%	3.4%	13µM*	i
Oc1cc(-c2nc3ccccc3s2)cc2c1OCCN(Cc1cccn1-c1nccs1)C2	/	/	1.5%	/	/	/
